# Compound activity deposited in PubChem BioAssay by National Center for Advancing Translational Sciences (NCATS).
# KB-3-1 tox – kills parental KB-3-1 adenocarcinoma cells; KB-3-1 viability, CellTiter-Glo ATP luminescence, 72 h; Potency, µM (titrated, usually from 46.1 µM), most hits filed as cytotoxic; actives 1.4% (n = 400,000); AID 1347075; note: % is set by controls: 0 for no effect and ±100 for the full control effect; nearly all actives have a fitted effect of over 60% in size
#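 Using CellTiter-Glo luminescence, growth of non-resistant KB-3-1 adenocarcinoma cells is assessed 72 h after pin-tool compound addition at 37 °C. Normalized responses across the concentration series yield fitted curves.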
# HT1080 IDH1KD tx – HT-1080 IDH1 knockdown cell toxicity (counter line). HT-1080 IDH1 knockdown viability, ATP luminescence, 48 h. actives 2% (n = 360,000). AID 686971. Potency, µM (series often up to 46.1 µM), without a hit: at the top dose activity, negative = toxicity, hits mostly cytotoxic;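 note: 0% = DMSO wells and -100% = cell-free medium wells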
#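 CellTiter-Glo luminescence after 48 h compound exposure at 37 degrees C of IDH1-knockdown HT-1080 cells in 5% FBS RPMI. %Activity scaled between DMSO wells and cell-free media wells, with curves fitted and assigned curve classes.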
# HepG2 tox – kills HepG2 cells in TGF-b inhibitor counter-screen; actives 0.76% (n = 410,000); HepG2 CAGA-GFP viability, ATP luminescence, 18 h; Potency, µM (top dose mostly 46.1 µM), without a hit: top-dose activity change, negative = cytotoxicity, actives largely listed as cytotoxic; AID 588856
#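 HepG2 CAGA-GFP cells (1000/well, DMEM with 1% FBS) received compound, then TGF-beta at 500 pg/mL final, and were incubated 18 hours at 37 degrees C. Viability was read by CellTiter-Glo luminescence. Media-only wells were set as complete cell-killing and DMSO as no toxicity.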
# TGFb inhibitor – TGF-b pathway inhibition; HepG2 CAGA-GFP TGF-b/SMAD3 reporter, GFP fluorescence, 18 h; TGF-beta stimulated, 500 pg/mL final; Potency, µM (doses to about 46.1 µM), inactives show top-dose activity, negative = inhibition, usual class: inhibitors; actives 1.2% (n = 410,000); note: % is set by controls: 0 for no effect and ±100 for the full control effect; nearly all actives have a fitted effect of over 65% in size
#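 First, reporter cells (HEPG2 CAGA-GFP) rested 2 h at 37 degrees C. Next, compounds were pinned in and TGF-beta added to 500 pg/mL final. After 18 h, GFP was imaged per cell and summed per well.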
# HT1080-NT tox – kills 2HG-producing HT-1080-NT fibrosarcoma cells. HT-1080-NT fibrosarcoma viability, CellTiter-Glo ATP luminescence, 48 h. Potency, µM (highest dose often 46.1 µM), for inactives: at the highest dose activity, negative = less viability, most hits filed as cytotoxic. actives 1.6% (n = 360,000);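 note: NT is the 2HG producing partner of a matched IDH1 knockdown line; 0% = DMSO-treated cells and -100% = media-only wells without cells; nearly all actives have a fitted effect of over 55% in size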
#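 Compounds were tested in concentration-response format on HT-1080-NT cells for 48 hours at 37 degrees C. Cell viability came from CellTiter-Glo luminescence; curves were classified by r2, response magnitude and activity.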
# KB-V1 cytotox – KB-V1 MDR subline cytotoxicity. KB-V1 MDR cells viability, CellTiter-Glo, 72 h. Potency, µM (series often up to 46.1 µM), most hits filed as cytotoxic. actives 3.4% (n = 400,000). AID 1347076; note: % is set by controls: 0 for no effect and ±100 for the full control effect; nearly all actives have a fitted effect of over 60% in size
#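 Readout: CellTiter-Glo luminescence, 10 min after addition. Cells: KB-V1 MDR subline, 72 h at 37 degrees C with compound. Analysis: corrected, normalized data fitted to concentration-effect curves.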
# The depositor's hits bear a star; i = inactive; ? = inconclusive; · = no result given; [ ] = dose if it differs, or a comment. Compounds with a hit are over-represented: about 6.6% of the library has one in this group of screens. Calls come from the whole dose curve; as a rule, active = well fitted curve in the direction sought with a large enough effect; inconclusive = small, poorly fitted or top-dose-only effect, or another doubt; inactive = no such curve, though single readings can be large; an effect the other way counts as inactive or inconclusive. Potency is the fitted concentration of half-maximal effect.
SMILES,KB-3-1 tox,HT1080 IDH1KD tx,HepG2 tox,TGFb inhibitor,HT1080-NT tox,KB-V1 cytotox
COc1ccc(N2C(=O)CC(Sc3nc(C)c4c(n3)CCCC4)C2=O)cc1 (centres undefined),?,?,-20%,14%,15µM*,?
Cc1ccc(NC(=O)CN(C)C(=O)C(C)N2CCN(Cc3ccccc3C)CC2)cc1 (centres undefined),i,-2%,-12%,-14%,-1%,9.2µM*
CCOc1ccc(NC(=O)CN(C)C(=O)C2CCN(C(=O)c3ccc(Cl)cc3)CC2)cc1OCC,i,-6%,-11%,-1%,0%,i
O=C(CSc1nnc(-c2cccnc2)n1Cc1ccco1)N1c2ccccc2Sc2ccccc21,i,-16%,-1%,-11%,-5%,6.5µM*
Cc1cccc(C(=O)NNC(=O)c2ccc(Cl)cc2)c1O,?,-19%,-21%,18%,-21%,i
CCN(CC)S(=O)(=O)c1ccc(OC)c(NC(=S)Nc2ccc(C)c(C)c2)c1,i,-5%,20%,-8%,6%,18µM*
CC1(C(=O)Nc2ccc3c(c2)OCCO3)CN(S(C)(=O)=O)CC(=O)N1CCCn1ccnc1 (centres undefined),?,22%,·,·,20%,i
CN(C)c1ccc(-n2cccc2/C=C/[N+](=O)[O-])cc1,?,6.5µM*,-3%,11%,6.5µM*,?
CCN(c1ccc(Cl)cc1)S(=O)(=O)c1nnc(NC(=O)c2ccccc2C)s1,·,·,-37%,-16%,·,·
CCc1[nH]nc2c1C(c1ccc(Br)s1)C(C#N)=C(N)O2 (centres undefined),?,?,-99%,11µM*,?,i
C=CCN1C(=O)S/C(=C\c2ccc3c(c2)n(C)c(=O)n3C)C1=O,i,6%,-3%,7%,9%,18µM*
COc1ccccc1/C=C/C(=O)/C=C/c1ccccc1O,?,5.8µM*,-21%,?,6.5µM*,?
CCOc1cc(C(=O)NCCN2C(=O)S/C(=C\c3cccnc3)C2=O)cc(OCC)c1OCC,i,-11%,2%,1%,-4%,i
COc1ccc(/C=N\NC(=O)C2COc3ccccc3O2)cc1O (centres undefined),i,12µM*,-36%,-14%,15µM*,?
Cc1cccc(N2CCN(c3ccc4cc(S(=O)(=O)N5CCC(C)CC5)ccc4n3)CC2)c1C,i,·,12%,22%,·,i
CC(C)(C)c1ccc(OCC(=O)O)cc1,i,-1%,-9%,10%,2%,i
O=C(c1ccc2c(c1)N(Cc1cccc(Cl)c1)C(=O)c1ccccc1S2(=O)=O)N1CCC(Cc2ccccc2)CC1,·,·,-37%,-20%,·,·
COc1cc2c(cc1OC)CN(C(=O)CCNC(=O)c1ccc(Br)cc1)CC2,i,1%,-5%,0%,3%,i
CNc1ccc(Br)cc(C(=O)/C=C/c2cccc(Cl)c2Cl)c1=O,16µM*,-7%,-34%,?,0%,?
CC(C)(C)NC(=O)C(c1ccco1)N(C(=O)Cn1nnc(-c2ccc(F)cc2)n1)c1ccccc1 (centres undefined),?,-13%,-1%,4%,5%,3.7µM*
CC(C)(C)C(=O)N1CCN(c2ccc(NC(=O)c3ccco3)cc2)CC1,i,20%,10%,18%,18%,i
N#C/C(=C/c1ccc(F)cc1)c1nc(CCN2C(=O)c3ccccc3C2=O)cs1,i,0%,-13%,19%,28%,i
CC(C)(c1ccccc1)c1ccc(OCCN2CCOCC2)cc1,i,-6%,-12%,-9%,-4%,i
Cc1[nH]n(-c2ccccc2)c(=O)c1C(c1ccccc1C(=O)O)c1c(C)[nH]n(-c2ccccc2)c1=O,i,-9%,6%,-3%,-6%,i
CCC(=O)c1ccc(OCc2ccc(C(=O)c3ccccc3)cc2)cc1,?,?,-6%,-22%,-15%,10µM*
SMILES,KB-3-1 tox,HT1080 IDH1KD tx,HepG2 tox,TGFb inhibitor,HT1080-NT tox,KB-V1 cytotox
Cc1ccc(C)c(NC(=O)CSc2ccc(S(=O)(=O)N3CCCC3)cn2)c1,i,-2%,-12%,-5%,-1%,i
NC(N)=N/N=C/c1ccc2cccc(OCc3ccccc3)c2n1,16µM*,?,-84%,?,23µM*,i
CSc1ccccc1NC(=O)c1ccccc1N(Cc1ccccc1)S(C)(=O)=O,i,-29%,-13%,-13%,-3%,9.2µM*
COC(=O)[C@@]1(Cc2ccc(F)cc2)[C@H]2c3cc(C(=O)N(C)C)n(CCF)c3C[C@H]2CN1C(=O)c1ccccc1,i,?,·,·,-30%,?
Cc1ccc(NC(=O)c2cc(N3CCOCC3)nc3ccccc23)cc1,i,?,-7%,-7%,10µM*,i
Cc1ccc(NCN2C(=O)C(=O)c3ccccc32)nc1,?,-25%,-35%,6.3µM*,-10%,i
Oc1ccc(Cl)cc1C1C=C(c2ccc3c(c2)OCO3)NC(c2cc(Br)ccc2F)N1 (centres undefined),·,·,14µM*,7.9µM*,·,·
COc1ccc(S(=O)(=O)N2CCOCC2)cc1NC(=O)Cc1ccc(Cl)c(Cl)c1,i,-17%,-17%,-9%,-2%,i
COc1ccc(N2CCN(CCC(=O)c3ccc4ccccc4c3)CC2)cc1,i,?,-114%,11µM*,?,?
CCOC(=O)c1c(CN2CCCCC2)oc2ccc(O)cc12,i,-17%,0%,0%,0%,i
CC(NC(=O)Nc1ccc([N+](=O)[O-])cc1)C(c1ccccc1)N1CCOCC1 (centres undefined),i,12%,-4%,-4%,-25%,i
CC(=O)N1CCN(S(=O)(=O)c2ccc3c(c2)OCCO3)CC1,?,7%,5%,18%,-10%[9.24 µM],i
O=C(Cc1ccc2ccccc2c1)Nc1nnc(-c2ccncc2)s1,i,·,·,·,·,i
CCOc1ccc2nc3cc(N=Nc4ccc(N)nc4N)ccc3c(N)c2c1,?,19%,14µM*,?,8%,i
Cc1ccc2nc(C)cc(Nc3ccc4c(c3)OCCO4)c2c1,?,?,-22%,?,?,i
CCc1ccc(NCc2cc3cc4c(cc3n(CC(=O)Nc3ccccc3Cl)c2=O)OCO4)cc1,i,·,-4%,-1%,·,?
CC(O)(CS(=O)(=O)Cc1cccc(C(F)(F)F)c1)C(=O)Nc1cccc(C(F)(F)F)c1 (centres undefined),i,16µM*,-40%,?,?,?
